# Results from PubChem BioAssay (NCATS).
# Results filed as inconclusive are left out. Unmarked numbers belong to inactive results. Activity calls are given as the source filed them. Unless noted, the call rests on the fitted dose curve.
# Tested on: not listed separately
# Assay: P-glycoprotein substrates identified in KB-8-5-11 adenocarcinoma cell line, qHTS therapeutic library screen (AID 1346987; active means well fitted inhibition curve with a large enough effect; further: nearly all actives have a fitted effect of over 65% in size; further: potency means the concentration at half of the fitted maximal effect)
# Conditions: KB-8-5-11 (P-gp overexpressing) viability, CellTiter-Glo, 72 h; series mostly up to 44.5 µM; activity change, negative = cytotoxicity: at the top concentration
# Outline: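 Steps: plate 500 KB-8-5-11 cells/well in DMEM + 10% FCS (colchicine removed); pin compounds in dose-response; incubate 72 h, 37 degree C, 5% CO2; add CellTiter-Glo, 5 min; read luminescence.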
# On the % scale 0 is the no-effect control and ±100 the full control effect.
SMILES,Potency,"activity change, negative = cytotoxicity [%]"
CCOc1ccc2ccccc2c1C(=O)N[C@@H]1C(=O)N2[C@@H]1SC(C)(C)[C@@H]2C(=O)O,inactive,
O=C1O[C@H]([C@@H](O)CO)C(O)=C1O,inactive,
CCN(CC)C(=O)Nc1ccc(OCC(O)CNC(C)(C)C)c(C(C)=O)c1 (stereo unspecified),inactive,
CCOc1nc2cccc(C(=O)O)c2n1Cc1ccc(-c2ccccc2-c2nn[nH]n2)cc1,inactive,
Nc1cc(=O)[nH]c(N)n1,,9.47
NC(N)=NCCC[C@H](N)C(=O)O,,-4.36
CCCCC(CC)COC(=O)c1ccccc1O (stereo unspecified),,1.76
CC1(C)S[C@@H]2[C@H](NC(=O)Cc3ccccc3)C(=O)N2[C@H]1C(=O)O (tested in a mixture with another compound),,-6.28
CN(C)CC[C@@H](c1ccc(Cl)cc1)c1ccccn1,,0.89
CCCOC(=O)c1ccccc1,,-4.39
CC(=O)Oc1ccc(C2(c3ccc(OC(C)=O)cc3)C(=O)Nc3ccccc32)cc1,inactive,
CC(C)(C(=O)O)c1ccc(C(O)CCCN2CCC(C(O)(c3ccccc3)c3ccccc3)CC2)cc1 (stereo unspecified),inactive,
N[C@H](C(=O)O)c1ccc(O)cc1,,-6.94
Cc1c(Cl)cccc1Nc1ccccc1C(=O)O,,-42.8
CN(C)CCCN1c2ccccc2CCc2ccccc21,9.2 µM (active),
CC1=C(CC(=O)O)c2cc(F)ccc2/C1=C\c1ccc(S(C)(=O)=O)cc1,,-8.1
C[C@H]1O[C@@H](n2cc(F)c(=O)[nH]c2=O)[C@H](O)[C@@H]1O,,0.879
CSc1ccc2c(c1)C(N1CCN(C)CC1)Cc1ccccc1S2 (stereo unspecified),,-20.9
CN1CCN(C2Cc3ccccc3Sc3ccc(Cl)cc32)CC1 (stereo unspecified),,-26
O=C(O)Cc1sc(-c2ccccc2)nc1-c1ccc(Cl)cc1,inactive,
Cc1cc(CC(=O)O)n(C)c1C(=O)c1ccc(Cl)cc1,inactive,
CCN(CC)CCCC(C)Nc1c2ccc(Cl)cc2nc2ccc(OC)cc12 (stereo unspecified),6.32 µM (active),
CO/N=C(\C(=O)N[C@@H]1C(=O)N2C(C(=O)O)=C(CSc3nc(=O)c(O)nn3C)CS[C@H]12)c1csc(N)n1,,-5.54
CCN(CC)CCOC(=O)C1(C2CCCCC2)CCCCC1,,-18.2
Oc1cccc(O)c1,,-15.2
CC(C)C(=O)c1c(C(C)C)nn2ccccc12,,-5.69
CC[C@@]1(c2ccccc2)NC(=O)N(C)C1=O,,2.63
CC(=O)NC(Cc1ccccc1)C(=O)O (stereo unspecified),inactive,

# Tested on: not listed separately
# Assay: Natriuretic polypeptide receptor (hNpr1) antagonism - Pilot counterscreen GloSensor control cell line (AID 1347045)
# Conditions: HEK293 cGMP GloSensor cells, SNP-stimulated luminescence, 20 min; series mostly up to 38.3 µM; activity change, negative = inhibition: at the top concentration
# Outline: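 Luminescence was read before and 20 min after adding 50 uM SNP, which stimulates soluble guanylyl cyclase. The HEK293 cells expressing the GloSensor cGMP sensor had been preloaded with 2% reagent for 2 h and treated with compound.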
SMILES,outcome,"activity change, negative = inhibition [%]"
CC(C)(C)[C@]1(O)CCN2C[C@H]3c4ccccc4CCc4cccc(c43)[C@@H]2C1,inactive,
CN(C)CCC=C1c2ccccc2CCc2ccccc21,,17.5
CC[C@H]1CN2CCc3cc(OC)c(OC)cc3[C@@H]2C[C@@H]1C[C@H]1NCCc2cc(OC)c(OC)cc21,,-1.25
CC(C)(C)c1onc(OCP(=O)(O)O)c1CC(N)C(=O)O (stereo unspecified),inactive,
CNCC(O)c1ccc(O)c(O)c1 (stereo unspecified),,2.15
CC(C)NC[C@H](O)c1ccc(O)c(O)c1,inactive,
CN(C)CCCN1c2ccccc2CCc2ccccc21,,-6.3
C[C@](N)(Cc1ccc(O)cc1)C(=O)O,,-4.36
CC1=C(CC(=O)O)c2cc(F)ccc2/C1=C\c1ccc(S(C)(=O)=O)cc1,,-13.1
CN(C)CCOC(C)(c1ccccc1)c1ccccn1 (stereo unspecified),,6.04
CC(=O)OCC(=O)[C@@]1(O)CC[C@H]2[C@@H]3CCC4=CC(=O)CC[C@]4(C)[C@H]3C(=O)C[C@@]21C,,10.7
N=c1c[n+](N2CCOCC2)[n-]o1,,-11.7
CN1CCN(C2Cc3ccccc3Sc3ccc(Cl)cc32)CC1 (stereo unspecified),,9.93
CCN(CC)CCOC(=O)C1(C2CCCCC2)CCCCC1,,26.1
CC(CN(C)C)CN1c2ccccc2CCc2ccccc21 (stereo unspecified),,-2.13
CC(C)C(=O)c1c(C(C)C)nn2ccccc12,,45.3
C[C@]12CC[C@@H]3c4ccc(O)cc4CC[C@H]3[C@@H]1CCC2=O,,5.68

# Molecular target: Atrial natriuretic peptide receptor 1 (Homo sapiens) (UniProt P16066)
# Assay: Natriuretic polypeptide receptor (hNpr1) antagonism - Pilot screen (AID 1347049);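 further: agonist-evoked cGMP luminescence read 20 min after hNppA addition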
# Conditions: hNpr1 cells, antagonist mode cGMP read-out; series mostly up to 57.5 µM; activity change, negative = inhibition: at the top concentration
# Outline: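 HEK293 cells co-expressing hNpr1 and the GloSensor pGS-40F cGMP luciferase sensor were preloaded with 2% GloSensor reagent for 2 h. Compounds were added for 30 min at room temperature, then cells were stimulated with 0.1 nM hNppA for 20 min before luminescence readout.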
# Chain of Atrial natriuretic peptide receptor 1 (Homo sapiens) (P16066 whole entry, looked up): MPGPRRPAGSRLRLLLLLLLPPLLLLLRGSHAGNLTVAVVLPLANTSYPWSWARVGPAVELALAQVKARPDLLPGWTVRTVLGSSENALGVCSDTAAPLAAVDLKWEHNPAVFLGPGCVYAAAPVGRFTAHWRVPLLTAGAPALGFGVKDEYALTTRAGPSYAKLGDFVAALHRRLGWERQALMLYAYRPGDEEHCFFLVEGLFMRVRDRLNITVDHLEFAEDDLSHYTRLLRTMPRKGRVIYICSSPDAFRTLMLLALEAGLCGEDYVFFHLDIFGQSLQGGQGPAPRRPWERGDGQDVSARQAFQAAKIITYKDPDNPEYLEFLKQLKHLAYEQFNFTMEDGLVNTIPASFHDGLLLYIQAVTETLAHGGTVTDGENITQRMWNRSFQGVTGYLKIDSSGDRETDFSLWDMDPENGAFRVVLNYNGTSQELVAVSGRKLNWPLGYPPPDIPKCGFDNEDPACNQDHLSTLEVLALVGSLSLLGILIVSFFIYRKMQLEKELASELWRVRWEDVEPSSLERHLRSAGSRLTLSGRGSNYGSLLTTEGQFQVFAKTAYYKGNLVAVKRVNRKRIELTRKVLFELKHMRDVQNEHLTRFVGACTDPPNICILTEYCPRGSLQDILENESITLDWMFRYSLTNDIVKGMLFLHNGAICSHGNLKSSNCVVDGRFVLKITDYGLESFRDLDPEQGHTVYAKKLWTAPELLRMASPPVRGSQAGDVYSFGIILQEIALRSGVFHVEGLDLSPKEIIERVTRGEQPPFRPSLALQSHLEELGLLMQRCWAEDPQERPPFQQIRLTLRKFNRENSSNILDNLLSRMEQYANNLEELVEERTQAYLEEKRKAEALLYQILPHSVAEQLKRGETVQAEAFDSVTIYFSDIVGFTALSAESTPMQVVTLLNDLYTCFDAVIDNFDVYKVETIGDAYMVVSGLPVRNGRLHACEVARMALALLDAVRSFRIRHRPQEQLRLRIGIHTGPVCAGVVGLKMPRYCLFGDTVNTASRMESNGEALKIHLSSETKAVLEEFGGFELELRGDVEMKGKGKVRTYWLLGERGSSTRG
SMILES,"activity change, negative = inhibition [%]",outcome
CC(C)(C)[C@]1(O)CCN2C[C@H]3c4ccccc4CCc4cccc(c43)[C@@H]2C1,0.587,
CN(C)CCC=C1c2ccccc2CCc2ccccc21,2.37,
CC[C@H]1CN2CCc3cc(OC)c(OC)cc3[C@@H]2C[C@@H]1C[C@H]1NCCc2cc(OC)c(OC)cc21,0.896,
CC(C)(C)c1onc(OCP(=O)(O)O)c1CC(N)C(=O)O (stereo unspecified),,inactive
CNCC(O)c1ccc(O)c(O)c1 (stereo unspecified),9.72,
Nc1cc(=O)[nH]c(N)n1,1.44,
NC(N)=NCCC[C@H](N)C(=O)O,18.9,
CN(C)CC[C@@H](c1ccc(Cl)cc1)c1ccccn1,-3.16,
CC(C)NC[C@H](O)c1ccc(O)c(O)c1,,inactive
CN(C)CCCN1c2ccccc2CCc2ccccc21,-11.4,
C[C@](N)(Cc1ccc(O)cc1)C(=O)O,4.44,
CC1=C(CC(=O)O)c2cc(F)ccc2/C1=C\c1ccc(S(C)(=O)=O)cc1,-11.9,
CN(C)CCOC(C)(c1ccccc1)c1ccccn1 (stereo unspecified),-0.38,
CC(=O)OCC(=O)[C@@]1(O)CC[C@H]2[C@@H]3CCC4=CC(=O)CC[C@]4(C)[C@H]3C(=O)C[C@@]21C,5.69,
CSc1ccc2c(c1)C(N1CCN(C)CC1)Cc1ccccc1S2 (stereo unspecified),-18.3,
N=c1c[n+](N2CCOCC2)[n-]o1,-1.21,
CCN(CC)CCCC(C)Nc1c2ccc(Cl)cc2nc2ccc(OC)cc12 (stereo unspecified),0.295,
CCN(CC)CCOC(=O)C1(C2CCCCC2)CCCCC1,-5.03,
CC(CN(C)C)CN1c2ccccc2CCc2ccccc21 (stereo unspecified),-24.9,
CC(C)C(=O)c1c(C(C)C)nn2ccccc12,4.97,
C[C@]12CC[C@@H]3c4ccc(O)cc4CC[C@H]3[C@@H]1CCC2=O,-2.45,
